The list is not random: actives were taken first. Their share in the collection is about 4.8%.
ssDAF12 agonist: activators of S. stercoralis DAF-12 nuclear receptor | activation, % at 6.8 µM | 1% of 370,000 active | HEK293 ssDAF-12/GRIP1 lit1-tk-luc reporter, luminescence; % of 3 µM dafachronic acid response;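 active = activation above the mean over all tested compounds plus 3 SD, cut at about 0.9% in these data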;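 also: 0% = DMSO-only wells and 100% = 3 µM delta7-dafachronic acid wells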
DAX1 inh-1: inhibitors of DAX1 repression of SF-1 activated StAR promoter; 1.1% of 370,000 active; inhibition, % at 6.8 µM; HEK293T StAR-luciferase reporter, SF-1/DAX-1 repression relief;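 active = inhibition above the mean over all tested compounds plus 3 SD, cut at about 3.6% in these data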;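 also: 0% = DAX-1 cells with DMSO and 100% = cells lacking DAX-1 with DMSO; higher inhibition means more luminescence from relief of DAX-1 repression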
DAX1 inh-2: NR0B1 (DAX1) inhibition; AID 504766; inhibition, % at 6.75 µM; 0.99% of 340,000 active; HEK293 Gal4-DAX1 luciferase reporter, luminescence;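 active = inhibition above the mean over all tested compounds plus 3 SD, cut at about 4.2% in these data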;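 also: 0% = DAX1-transfected cells with DMSO and 100% = empty-vector control cells with DMSO; inhibition shows as a rise in luminescence from relieved DAX1 repression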
Target sequence (P51843 207-470 limits assumed): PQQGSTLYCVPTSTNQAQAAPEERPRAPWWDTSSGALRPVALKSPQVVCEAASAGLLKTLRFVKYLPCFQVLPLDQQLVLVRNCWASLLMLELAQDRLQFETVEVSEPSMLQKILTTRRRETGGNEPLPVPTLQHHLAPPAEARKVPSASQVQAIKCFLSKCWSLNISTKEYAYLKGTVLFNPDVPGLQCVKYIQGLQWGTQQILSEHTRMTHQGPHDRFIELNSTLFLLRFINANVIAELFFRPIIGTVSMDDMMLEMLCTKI
hcDAF12 agonist: H. contortus DAF-12 activation, primary screen; activation, % at 6.8 µM; HEK293 hcDAF-12 lit1-tk-luc reporter, luminescence; 0% DMSO, 100% Δ7-dafachronic acid; 1.4% of 370,000 active; AID 652067;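 active = activation above the mean of all tested compounds plus 3 SD, cut at about 5.5% in these data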;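 also: 100% = response to 3 µM Δ7-dafachronic acid high control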
SMARCA2 act: activators of SMARCA2 function | MG213 cells, MMTV-luciferase reporter, dexamethasone, overnight | AID 652017 | activation, % at 9.1 µM | 1% of 370,000 active; in the data active = activation above about 7.8%;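 also: 0% = vehicle wells and 100% = reference activator wells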
hgDAF-12 ag: activates the H. glycines DAF-12 receptor ligand-binding domain | HEK293 GAL4-hgDAF12 UAS-luciferase reporter, agonist luminescence; normalized to butyrate control | activation, % at 6.8 µM | 1.8% of 370,000 active;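 active = activation above a cutoff set at the mean of all screened compounds plus 3 SD, cut at about 10% in these data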;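 also: 0% = DMSO wells and 100% = sodium butyrate wells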
Starred values were filed as active, the others as inactive; . = no result shown.

SMILES | ssDAF12 agonist | DAX1 inh-1 | DAX1 inh-2 | hcDAF12 agonist | SMARCA2 act | hgDAF-12 ag
c1ccc(Nc2nnc(-c3cccc4ccccc34)o2)cc1 | 1.2* | 2 | . | 6.3* | 4 | 8
O=C(O)Cn1c2c(c3ccccc31)CSc1ccc(Cl)cc1-2 | 1 | 0 | 1 | 7.5* | -2 | 1
COC(=O)C1CN(Cc2ccc(Cl)cc2)CCS(=O)(=O)N1Cc1cn(Cc2ccc(Cl)cc2)nn1 (stereo not drawn) | -1 | 0 | . | -2 | 1 | -3
CC(S(=O)(=O)c1ccccc1)S(=O)(=O)c1ccccc1 | -1 | 0 | 5.0* | -1 | -5 | -3
O=C(NCCCN1CCCC1=O)c1ccc([N+](=O)[O-])s1 | -1 | -3 | 0 | -2 | -3 | -2
COc1cc2c(cc1OC)C(C)=NC1(CCCCC1)C2 | -2 | 0 | 4.6* | -2 | -1 | 0
O=C(O)c1ccc(OCCCCCCOC2CCCCO2)cc1 (stereo not drawn) | -1 | 0 | 4.5* | -1 | -2 | 1
Cc1nn(CC(=O)O)c(C)c1N | -1 | 0 | 2 | 1 | -4 | -2
COc1cc(N(CCCn2cnc3c(SC)ncnc32)CCCn2cnc3c(SC)ncnc32)cc(OC)c1OC | -1 | 0 | 0 | 0 | 4 | -2
Cc1ccc(-c2cc(C(=O)NCCCn3ccnc3)no2)cc1 | -1 | 0 | 0 | -2 | 0 | 8
Cc1ccc(S(=O)(=O)NC(=O)C2(C)CCN2C(=O)C2CCCCC2)cc1 (stereo not drawn) | -1 | 1 | . | -1 | -2 | -2
Cc1nc(-c2c(C(=O)NNC(=O)Nc3c(C)cccc3C)noc2C)cs1 | -2 | 0 | 2 | -1 | -3 | -4
COc1ccc(Cc2c(C3CCCCC3)nc3c(C)cc(Br)cn23)c(C)c1 | -1 | -2 | . | -1 | -2 | -2
COC(=O)CCN(C(=O)c1ccc2c(c1)OCO2)c1ccccn1 | -1 | 1 | 0 | -1 | 0 | 0
CCOc1ccccc1C(=O)NN1C(=O)CCC1=O | 1.0* | 0 | 3 | 4 | -3 | 4
O=C(NCc1ccco1)c1ccc(-c2ccc(F)c(F)c2)c2ccoc12 | -1 | -1 | . | -3 | -1 | 9
CC(=O)NCCNC(=O)c1ccc(CSc2ccc(Cl)cc2)cc1 | 0.9* | 2 | 4 | 2 | 0 | 8
C=C(C)C1CC=C(C)/C(=N/NC(=O)c2cccc([N+](=O)[O-])c2)C1 (stereo not drawn) | -1 | 0 | 1 | 1 | 2 | 4
C=C1c2ccccc2O[C@H](C(=O)OCC)[C@@H]1C1CCCCC1 | -1 | 4.1* | -1 | 2 | -1 | 1
CN(C)c1ccc(-c2ccccc2)nn1 | 0 | 3.8* | 1 | 3 | 3 | 8
Cc1c(C(=O)Nc2nc3ccccc3[nH]2)cccc1[N+](=O)[O-] | 1.5* | 2 | 2 | 5 | 5 | 8
Fc1ccc(CCN2CCN=C2Nc2ccccc2)cc1 | -1 | 0 | 0 | -1 | -1 | -1
COc1ccc(C(=O)N2CCN(c3ccc([N+](=O)[O-])c(-n4nc(C)cc4C)c3)CC2)cc1 | -1 | -1 | 1 | -2 | 12* | -2
COc1ccc(/C=C/C(=O)c2ccc(Cl)cc2)c(OC)c1 | -1 | 2 | 1 | 1 | 7 | 16*
O=C(NC1CCCCC1)c1ccc([N+](=O)[O-])cc1 | 1 | 3.7* | 1 | 1 | 0 | 6
CC(=O)Nc1ccc2c(c1)[nH]c(=O)c1ccccc12 | -1 | 1 | 4.6* | 0 | 1 | 6
COc1ccc2nc(NC(=O)c3cc(C)oc3C)sc2c1 | 0 | 2 | 0 | 1 | 2 | 11*
CCOC(=O)N1CCN(C(=O)c2ccc3nc(N4CCCCC4)sc3c2)CC1 | -1 | 0 | 0 | -1 | 2 | 1
CCOC(=O)C1(Cc2cccc(OC)c2)CCCN(C(=O)c2cc(CC(C)C)[nH]n2)C1 (stereo not drawn) | 0 | 3.8* | 1 | 5 | 5 | 9
CC1CCCN(C(=O)CSc2nnc(-c3cccs3)o2)C1 (stereo not drawn) | -1 | 2 | 0 | 3 | 4 | 12*
